Results taken from PubChem BioAssay (Tox21).
Inconclusive results are not listed. Active and inactive are the calls of the source. The call rests on the fitted dose curve; in most records, active means well fitted activation curve with a large enough effect in the signal ratio in the repeat runs (not every such curve was filed as active); inconclusive means weak or mixed curves; inactive means flat fitted curve, though single readings scatter; the % refers to the signal ratio.

Test: qHTS assay to identify small molecule agonists of H2AX (AID 1224845)
Details: CHO-K1 phospho-H2AX Ser139 HTRF, 3 h; series mostly up to 154 µM; activation (H2AX phosphorylation): at the top concentration
Procedure, shortened: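 Wild-type CHO-K1 cells, plated overnight, exposed 3hr at 37C to 15 concentrations (0.76% DMSO final). Lysed, then HTRF anti-pH2AX (S139) cryptate and anti-H2AX-d2 antibodies, 24 hr room temperature; 665/620 nm emission read.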
On the % scale 0 is the no-effect control and ±100 the full control effect.

| Structure (SMILES) | activation (H2AX phosphorylation) |
| --- | --- |
| CN1CCC(=C2c3ccccc3Sc3ccccc32)CC1 | 5.25% [at 70.9 µM] (inactive) |
| CCc1c(C(=O)NN2CCCCC2)nn(-c2ccc(Cl)cc2Cl)c1-c1ccc(Br)cc1 | -0.285% (inactive) |
| CCCCc1nc2cccnc2n1Cc1ccc(-c2ccccc2-c2nnn[nH]2)cc1 | -1.82% (inactive) |
| OCCN1CCN(CCCN2c3ccccc3C=Cc3ccccc32)CC1 | -0.504% [at 70.9 µM] (inactive) |
| CC(=O)c1ccc2c(c1)N(CCCN(C)C)c1ccccc1S2 | 1.67% [at 70.9 µM] (inactive) |
| CCCCC/C=C\C/C=C\CCCCCCCC(=O)NC(C)c1ccccc1 (stereo unspecified) | -2.16% [at 70.9 µM] (inactive) |
| Cc1c(N)cccc1[N+](=O)[O-] | 0.0201% (inactive) |
| C[C@H](CCC(=O)O)[C@H]1CC[C@H]2[C@@H]3CC[C@@H]4C[C@H](O)CC[C@]4(C)[C@H]3C[C@H](O)[C@]12C | 0.762% (inactive) |
| CCOC(=O)COC(=O)c1cc(Oc2ccc(C(F)(F)F)cc2Cl)ccc1[N+](=O)[O-] | -3.84% (inactive) |
| CC(C)OC(=O)C(C)N(C(=O)c1ccccc1)c1ccc(F)c(Cl)c1 (stereo unspecified) | -2.4% (inactive) |
| CCCCCCCCCCCCCCCCCCOS(=O)(=O)O | 0.914% (inactive) |
| CNCCCN1c2ccccc2CCc2ccccc21 | -2.73% [at 70.9 µM] (inactive) |
| CCCCC(CC)CN1C(=O)C2C3C=CC(C3)C2C1=O (stereo unspecified) | -0.435% (inactive) |
| COC(=O)C1=C(C)NC(COC(N)=O)=C(C(=O)OC(C)C)C1c1cccc(Cl)c1Cl (stereo unspecified) | 0.624% [at 70.9 µM] (inactive) |
| CCCOC(C(=O)OC1CCN(C)CC1)(c1ccccc1)c1ccccc1 | -5.81% [at 70.9 µM] (inactive) |
| COc1cc2nc(N(C)CCCNC(=O)C3CCCO3)nc(N)c2cc1OC (stereo unspecified) | -0.801% [at 70.9 µM] (inactive) |
| Clc1ccc(Cn2c(CN3CCCC3)nc3ccccc32)cc1 | -3.44% [at 70.9 µM] (inactive) |
| CCCNCC(O)COc1ccccc1C(=O)CCc1ccccc1 (stereo unspecified) | 2.23% [at 70.9 µM] (inactive) |
| O=C(Nc1ccccc1)c1ccccc1O | 0.521% (inactive) |
| CCCCC1=NC2(CCCC2)C(=O)N1Cc1ccc(-c2ccccc2-c2nn[nH]n2)cc1 | -1.11% [at 70.9 µM] (inactive) |
| CN(C)C(=O)NC1(c2ccccc2)CCN(CC[C@@]2(c3ccc(F)c(F)c3)CN(C(=O)c3ccccc3)CCO2)CC1 | -4.25% (inactive) |
| CN1CCC(N(Cc2cccs2)c2ccccc2)CC1 | 0.698% [at 70.9 µM] (inactive) |
| CCN(CC)CCOC(=O)C(Cc1cccc2ccccc12)CC1CCCO1 (stereo unspecified) | -0.622% [at 70.9 µM] (inactive) |
| CCOC(=O)NCCOc1ccc(Oc2ccccc2)cc1 | 4.63% (inactive) |
| CN(C)c1ccc(C(c2ccccc2)c2ccc(N(C)C)cc2)cc1 | -6.18% (inactive) |
| O=C1OC(CN2CCOCC2)CN1/N=C/c1ccc([N+](=O)[O-])o1 (stereo unspecified) | -1.97% [at 70.9 µM] (inactive) |
